Sampled rows, rich in hits. Any-hit rate of the full collection: about 18%.
DT40 TDP1 CPT = qHTS for Inhibitors of human tyrosyl-DNA phosphodiesterase 1 (TDP1): qHTS in cells in presence of CPT | AID 686979, 2013 | 420,000 compounds, 12% hits | chicken DT40 Tdp1-/-;hTDP1 cells + 20 nM CPT, ATP luminescence, 48 h | Potency, µM (doses to about 46.2 µM), usual class: inhibitors; note: nearly all actives have a fitted effect of over 55% in size
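Cell growth measured by CellTiter-Glo luminescence after a minimum 48 h, 37 C compound exposure with 20 nM CPT in Tdp1-knockout DT40 cells stably expressing hTDP1, seeded 400/well; qHTS titration format.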
DT40 TDP1 no CPT = qHTS for Inhibitors of human tyrosyl-DNA phosphodiesterase 1 (TDP1): qHTS in cells in absence of CPT; DT40 Tdp1-/- hTDP1 cells, no CPT, ATP luminescence, 48 h; Potency, µM (top dose mostly 46.2 µM), actives largely listed as inhibitors; 420,000 compounds, 15% hits; note: nearly all actives have a fitted effect of over 55% in size
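Cells were dispensed at 400 per well, compounds added by pin tool, plates incubated ≥48 hr at 37 °C, then CellTiter-Glo added for 30 min at room temperature before luminescence reading. Line: DT40 Tdp1-/- complemented with hTDP1; camptothecin omitted.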
PLK1 PBD block = qHTS for Inhibitors of PLK1-PDB (polo-like kinase 1 - polo-box domain): Primary Screen; Serine/threonine-protein kinase PLK1 (Homo sapiens), P53350; Plk1 PBD binding of FITC phosphopeptide, fluorescence polarization; Potency, µM, actives largely listed as inhibitors; 360,000 compounds, 2.8% hits; AID 720504, 2013; note: series mostly up to about 57 µM; nearly all actives have a fitted effect of over 65% in size
VDR inh = Inhibitors of the vitamin D receptor (VDR): qHTS. Vitamin D3 receptor (Homo sapiens), P11473. VDR-SRC2-3 peptide fluorescence polarization, 2 h. Potency, µM, hits mostly inhibitors. 400,000 compounds, 0.93% hits. AID 504847, 2011
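Signal is fluorescence polarization, reporting how far test compounds block the interaction of VDR with the SRC2-3 coregulator peptide after a 2 h room-temperature incubation.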
KAT2A inh = qHTS Assay for Inhibitors of GCN5L2; Potency, µM (series often up to 58.9 µM), usual class: inhibitors; 390,000 compounds, 0.21% hits; AID 504327, 2011; GCN5L2 HAT assay, ThioGlo1 CoA-SH fluorescence
Target sequence (Q92830 whole entry, looked up): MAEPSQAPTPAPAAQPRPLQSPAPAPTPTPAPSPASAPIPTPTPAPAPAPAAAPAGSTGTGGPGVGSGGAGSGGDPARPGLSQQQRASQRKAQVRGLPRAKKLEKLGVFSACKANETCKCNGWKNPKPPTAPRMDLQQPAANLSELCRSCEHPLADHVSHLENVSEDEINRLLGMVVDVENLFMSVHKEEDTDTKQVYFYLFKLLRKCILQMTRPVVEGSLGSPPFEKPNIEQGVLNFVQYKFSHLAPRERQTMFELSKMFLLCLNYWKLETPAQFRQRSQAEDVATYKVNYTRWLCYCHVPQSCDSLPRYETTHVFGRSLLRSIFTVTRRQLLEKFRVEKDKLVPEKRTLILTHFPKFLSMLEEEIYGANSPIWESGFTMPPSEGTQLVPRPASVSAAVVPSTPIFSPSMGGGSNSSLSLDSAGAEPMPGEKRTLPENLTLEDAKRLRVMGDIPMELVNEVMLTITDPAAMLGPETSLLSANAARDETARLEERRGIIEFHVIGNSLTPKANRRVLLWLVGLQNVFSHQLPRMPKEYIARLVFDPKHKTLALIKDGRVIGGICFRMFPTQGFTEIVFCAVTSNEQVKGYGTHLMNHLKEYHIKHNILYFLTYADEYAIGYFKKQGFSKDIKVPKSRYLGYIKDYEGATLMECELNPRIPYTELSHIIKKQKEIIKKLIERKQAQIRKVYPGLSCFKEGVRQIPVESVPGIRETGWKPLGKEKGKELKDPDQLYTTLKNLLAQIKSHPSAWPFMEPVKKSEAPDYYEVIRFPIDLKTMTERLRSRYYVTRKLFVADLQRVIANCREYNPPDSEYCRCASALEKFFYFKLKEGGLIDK
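GCN5L2 (20 nM) in 50mM HEPES pH 7.5, 0.1mM EDTA, 0.01% Tween-20 preincubated 15 min with compounds at room temperature. Reaction started with H3(1-25) 75uM, acetyl-CoA 70uM, ThioGlo1 50uM; CoA-thiol fluorescence (Ex340/Em540) read at 0 and 20 min.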
TDP1 inh = qHTS Assay for Inhibitors of Tyrosyl-DNA Phosphodiesterase (TDP1) | Tyrosyl-DNA phosphodiesterase 1 (Homo sapiens), Q9NUW8 | 350,000 compounds, 0.28% hits | AID 485290, 2010 | Potency, µM (top dose mostly 130 µM), usual class: inhibitors | recombinant TDP1, AlphaScreen DNA substrate cleavage; note: nearly all actives have a fitted effect of over 40% in size
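Recombinant human Tdp1 (E. coli-expressed, 1 nM final) preincubated with compounds 15 min at room temperature, then 5'-biotin/3'-phosphotyrosine-FITC DNA substrate (15 nM final) added for 5 min. AlphaScreen beads (10 ug/ml final) added 10 min; cleavage lowers signal.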
Each line names hits and unclear results; the compound was inactive in the other large screens. Calls come from the whole dose curve; as a rule, active = well fitted curve in the direction sought with a large enough effect; inconclusive = small, poorly fitted or top-dose-only effect, or another doubt; inactive = no such curve, though single readings can be large; an effect the other way counts as inactive or inconclusive.

CCC(Sc1nncn2c1cc1oc(C)cc12)C(=O)Nc1ccc(F)cc1 (configuration not stated)	DT40 TDP1 CPT inconclusive, DT40 TDP1 no CPT inconclusive (no result: PLK1 PBD block)
Cc1nc(NCc2cnn(C)c2)sc1-c1ccn(-c2cccc(F)c2)n1	none (no result: PLK1 PBD block, VDR inh, KAT2A inh, TDP1 inh)
C=CCOc1cccc(/C=C2\C(=O)N(Cc3ccc(C)cc3)C(C)=C2C(=O)OC)c1	DT40 TDP1 CPT inconclusive, DT40 TDP1 no CPT 23µM, VDR inh inconclusive
CN1CC(=O)N(CC(=O)N2N=C(c3ccc(Cl)cc3)CC2c2ccco2)C1=O (configuration not stated)	DT40 TDP1 CPT inconclusive, DT40 TDP1 no CPT inconclusive
CSC(=Nc1ccccc1)C(C#N)c1nc2ccccc2[nH]1 (configuration not stated)	none (no result: TDP1 inh)
CCOc1ccccc1C(=O)Nc1cc2c(cc1N1CCCC1)n(CC)c(=O)n2CC	DT40 TDP1 CPT 4.61µM, DT40 TDP1 no CPT 4.61µM, KAT2A inh inconclusive
CCCCNC(=O)COC(=O)c1c2c(nc3ccccc13)/C(=C\c1cccs1)CC2	DT40 TDP1 CPT inconclusive, DT40 TDP1 no CPT inconclusive (no result: KAT2A inh, TDP1 inh)
CN(C)CCNC(=O)c1ccc2nc(Cc3ccccc3)oc2c1	DT40 TDP1 CPT inconclusive, DT40 TDP1 no CPT inconclusive (no result: PLK1 PBD block)
COc1cc(NC(=O)c2cccs2)c(OC)cc1NC(=O)Nc1ccc(F)cc1	DT40 TDP1 CPT inconclusive, DT40 TDP1 no CPT 23µM (no result: TDP1 inh)
CCOC(=O)N1CCC(NC(=O)c2cc3cc4cc(OC)ccc4nc3o2)CC1	DT40 TDP1 CPT inconclusive, DT40 TDP1 no CPT 21µM
COc1ccc(C(=O)N=c2sc3c(C)ccc(OC)c3n2C)cc1	DT40 TDP1 CPT 3.3µM, DT40 TDP1 no CPT 4.1µM
CCOc1c2c(c(-c3ccc4c(c3)OCO4)c3cc(OC)c(OC)cc13)C(=O)OC2	DT40 TDP1 CPT 0.89µM, DT40 TDP1 no CPT 0.56µM (no result: PLK1 PBD block, KAT2A inh)
O=C(CCCc1c[nH]c2ccccc12)N[C@@H](Cc1c[nH]c2ccccc12)C(=O)O	none (no result: TDP1 inh)
O=[N+]([O-])c1cc(S(=O)(=O)Nc2ccc(Cl)cc2)ccc1N/N=C/c1ccncc1	DT40 TDP1 CPT inconclusive, DT40 TDP1 no CPT 5.8µM
Cc1cc(C)c2cc(C#N)c(NCCNC(=O)c3cccnc3)nc2c1	DT40 TDP1 CPT inconclusive, DT40 TDP1 no CPT inconclusive (no result: VDR inh, KAT2A inh, TDP1 inh)
O=C(CCc1nc(-c2ccccc2Cl)no1)Nc1cccnc1	DT40 TDP1 CPT 21µM, DT40 TDP1 no CPT inconclusive
COC(=O)[C@]1(C)N[C@H](c2ccc(SC3CCCCC3)c(OC)c2)[C@@H]2C(=O)N(C)C(=O)[C@@H]21	DT40 TDP1 CPT inconclusive, DT40 TDP1 no CPT 12µM
CC(=O)NNC(=O)c1[nH]c2ccc(Br)cc2c1-c1ccccc1	none (no result: TDP1 inh)
Cc1ccccc1C(=O)N1CCC2CC1c1cc(-c3ccc(F)cc3)ccc12 (configuration not stated)	DT40 TDP1 CPT inconclusive, DT40 TDP1 no CPT 18µM, VDR inh inconclusive (no result: KAT2A inh, TDP1 inh)
Cc1ccc2cccc(OCCOCCOc3ccccc3Br)c2n1	DT40 TDP1 CPT inconclusive, DT40 TDP1 no CPT 21µM
COc1cccc(CN(C)C(=O)COc2cccc3c2OC(C)(C)C3)c1OC	DT40 TDP1 CPT inconclusive, DT40 TDP1 no CPT inconclusive (no result: KAT2A inh, TDP1 inh)
COC(=O)c1ccccc1NC(=S)N(Cc1ccc2c(c1)OCO2)Cc1cc2cc(C)ccc2[nH]c1=O	DT40 TDP1 CPT 21µM, DT40 TDP1 no CPT inconclusive
COc1ccc(S(=O)(=O)N2CCN(C(=O)N3CCOCC3)C2C)cc1 (configuration not stated)	none
COc1ccc(CCN(C)Cc2c(O)ccc3ccccc23)cc1OC	DT40 TDP1 CPT inconclusive, DT40 TDP1 no CPT inconclusive, PLK1 PBD block 21µM, VDR inh inconclusive (no result: TDP1 inh)
C=CCn1c(C)cc(C(=O)CSc2nc(N)cc(N)n2)c1C	DT40 TDP1 no CPT inconclusive
Cc1c(N2C(=O)CSC2=S)c(=O)n(-c2ccccc2)n1C	DT40 TDP1 CPT inconclusive, DT40 TDP1 no CPT inconclusive
C=CC[C@@H](CC(=O)N[C@@H](CO)Cc1ccccc1)C(=O)N[C@@H](COC(=O)[C@@H](CC=C)CC(=O)OC(C)(C)C)Cc1c[nH]c2ccccc12	DT40 TDP1 CPT 21µM, DT40 TDP1 no CPT 13µM
CCCNC(=O)Nc1ccc2c(c1)N(C)C(=O)c1ccccc1S2	DT40 TDP1 no CPT inconclusive
CC1C(=O)NN=C1C(=O)N/N=C/c1ccco1 (configuration not stated)	DT40 TDP1 CPT inconclusive, DT40 TDP1 no CPT inconclusive, PLK1 PBD block 27µM

Assay outcomes deposited in PubChem BioAssay by National Center for Advancing Translational Sciences (NCATS).
